Eight sequences from article PMC7862700, “An all-to-all approach to the identification of sequence-specific readers for epigenetic DNA modifications on cytosine” can be followed below.

Holding throughout (experiment): DAPPL (digital affinity profiling via proximity ligation, sequencing); 10 mM Tris-HCl pH 7.5, 50 mM NaCl, 1 mM DTT, 4% glycerol, room temperature, 30 min; GST-TFs on glutathione beads, 16-mer random dsDNA library, 0.1% formaldehyde crosslink after washing; high values mean tight binding
Holding throughout (settings): protein: recombinant; tags: N-terminal GST; dsDNA, one strand shown

One test concerns the target T1, FLI1 (Homo sapiens, UniProt Q01543 1-452).
T1 sequence: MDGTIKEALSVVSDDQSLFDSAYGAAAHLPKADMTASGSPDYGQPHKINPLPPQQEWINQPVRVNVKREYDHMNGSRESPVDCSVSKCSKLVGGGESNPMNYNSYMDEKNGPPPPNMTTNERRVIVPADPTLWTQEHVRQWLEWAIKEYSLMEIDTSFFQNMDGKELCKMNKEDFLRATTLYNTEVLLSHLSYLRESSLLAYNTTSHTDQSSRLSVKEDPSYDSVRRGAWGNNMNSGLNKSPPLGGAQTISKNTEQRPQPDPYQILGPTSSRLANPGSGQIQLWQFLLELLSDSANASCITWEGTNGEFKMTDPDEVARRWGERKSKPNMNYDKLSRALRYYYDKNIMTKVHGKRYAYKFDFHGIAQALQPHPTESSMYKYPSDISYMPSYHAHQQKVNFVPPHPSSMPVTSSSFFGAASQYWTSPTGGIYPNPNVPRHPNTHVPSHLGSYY
Summed up: (§1)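 Human transcription factors fused to GST were expressed in yeast, captured on glutathione beads, given DNA barcodes and pooled with a GST-only negative control. Pools were incubated with 200 nmole of a 16-mer random double-stranded DNA library in Tris/NaCl/DTT/glycerol buffer at room temperature for 30 min. They were then washed, crosslinked with 0.1% formaldehyde, proximity-ligated (BsaI/T4 ligase, 1 h, 37 °C), PCR-amplified and sequenced on an Illumina NextSeq500. Binding signal is each 6-mer's read frequency for a factor divided by its frequency for the GST control.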

A further test concerns the target T2, ELK1 (Homo sapiens, UniProt P19419 1-428).
T2 sequence: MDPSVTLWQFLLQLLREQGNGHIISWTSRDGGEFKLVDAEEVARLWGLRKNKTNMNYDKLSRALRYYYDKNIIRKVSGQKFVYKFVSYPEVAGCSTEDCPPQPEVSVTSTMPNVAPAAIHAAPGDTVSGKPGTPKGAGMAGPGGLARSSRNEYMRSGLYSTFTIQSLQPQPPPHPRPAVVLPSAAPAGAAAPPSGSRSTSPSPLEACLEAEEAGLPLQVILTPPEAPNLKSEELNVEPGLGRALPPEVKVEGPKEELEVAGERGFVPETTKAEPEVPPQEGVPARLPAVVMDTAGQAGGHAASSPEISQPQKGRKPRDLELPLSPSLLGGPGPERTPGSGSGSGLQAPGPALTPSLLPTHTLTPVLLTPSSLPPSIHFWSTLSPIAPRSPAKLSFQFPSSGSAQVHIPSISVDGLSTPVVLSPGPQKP
The procedure, abridged:
as §1

In the next test the target is T3, GABPA (Homo sapiens, UniProt Q06546 1-454).
T3 sequence: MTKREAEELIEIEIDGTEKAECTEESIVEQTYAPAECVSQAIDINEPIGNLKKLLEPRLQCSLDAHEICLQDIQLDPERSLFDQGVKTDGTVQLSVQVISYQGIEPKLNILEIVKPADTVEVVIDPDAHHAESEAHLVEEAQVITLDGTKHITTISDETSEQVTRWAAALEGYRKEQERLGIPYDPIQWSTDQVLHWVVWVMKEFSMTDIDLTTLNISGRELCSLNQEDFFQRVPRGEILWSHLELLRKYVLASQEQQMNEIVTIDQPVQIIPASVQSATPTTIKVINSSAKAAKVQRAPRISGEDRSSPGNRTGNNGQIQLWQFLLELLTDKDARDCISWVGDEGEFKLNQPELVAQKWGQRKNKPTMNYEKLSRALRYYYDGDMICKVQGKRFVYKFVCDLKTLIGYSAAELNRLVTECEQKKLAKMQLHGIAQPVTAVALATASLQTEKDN
The procedure, abridged:
as §1

The target in the next test is T4, ERG (Homo sapiens, UniProt P11308 1-479).
T4 sequence: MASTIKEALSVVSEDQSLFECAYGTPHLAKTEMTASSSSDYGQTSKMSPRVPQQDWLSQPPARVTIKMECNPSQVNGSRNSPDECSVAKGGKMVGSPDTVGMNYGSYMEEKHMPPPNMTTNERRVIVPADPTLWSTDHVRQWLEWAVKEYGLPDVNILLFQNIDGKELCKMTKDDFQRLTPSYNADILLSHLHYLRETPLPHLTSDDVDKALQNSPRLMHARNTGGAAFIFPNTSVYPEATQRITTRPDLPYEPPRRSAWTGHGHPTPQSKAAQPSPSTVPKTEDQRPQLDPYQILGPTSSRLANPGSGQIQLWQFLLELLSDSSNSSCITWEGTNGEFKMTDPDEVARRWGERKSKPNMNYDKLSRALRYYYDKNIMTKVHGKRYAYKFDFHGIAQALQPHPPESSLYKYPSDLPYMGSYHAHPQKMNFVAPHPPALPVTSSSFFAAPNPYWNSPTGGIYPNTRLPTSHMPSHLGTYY
Summed up: as §1

The next test addresses ELF1 (Homo sapiens, UniProt P32519 1-619). Summed up: as §1
Another test deals with T5, EHF (Homo sapiens, UniProt Q9NZC4 1-300).
T5 sequence: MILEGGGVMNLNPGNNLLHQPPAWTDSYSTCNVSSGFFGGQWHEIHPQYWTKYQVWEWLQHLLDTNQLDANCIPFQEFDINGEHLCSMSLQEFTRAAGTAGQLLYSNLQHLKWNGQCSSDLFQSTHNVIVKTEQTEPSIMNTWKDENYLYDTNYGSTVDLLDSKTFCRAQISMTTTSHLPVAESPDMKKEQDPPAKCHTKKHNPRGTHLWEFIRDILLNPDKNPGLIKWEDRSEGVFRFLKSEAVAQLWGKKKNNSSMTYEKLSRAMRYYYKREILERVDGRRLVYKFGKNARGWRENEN
The procedure, abridged:
as §1

The target of test [1] is SPI1 (Homo sapiens, UniProt P17947 1-270). Summed up: as §1
A further test deals with SPIB (Homo sapiens, UniProt Q01892 1-262). The procedure, abridged:
as §1

The target of a further test is T6, ELK3 (Homo sapiens, UniProt P41970 1-407).
T6 sequence: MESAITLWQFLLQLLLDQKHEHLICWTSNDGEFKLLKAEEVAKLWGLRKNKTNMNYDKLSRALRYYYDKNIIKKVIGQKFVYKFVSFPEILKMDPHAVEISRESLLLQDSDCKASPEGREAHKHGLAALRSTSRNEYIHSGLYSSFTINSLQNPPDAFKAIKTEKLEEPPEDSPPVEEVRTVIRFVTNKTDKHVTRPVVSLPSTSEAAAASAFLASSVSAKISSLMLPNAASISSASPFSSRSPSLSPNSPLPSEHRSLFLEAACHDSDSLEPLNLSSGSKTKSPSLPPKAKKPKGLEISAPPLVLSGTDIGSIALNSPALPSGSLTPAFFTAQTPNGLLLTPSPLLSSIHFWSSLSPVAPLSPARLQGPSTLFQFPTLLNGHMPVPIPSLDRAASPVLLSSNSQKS
The procedure, abridged: as §1

Test [2] deals with SPI1 (Homo sapiens, UniProt P17947 1-270). Summed up: as §1
This is another data set of the same source.

SPIB, sequence (Q01892 whole entry): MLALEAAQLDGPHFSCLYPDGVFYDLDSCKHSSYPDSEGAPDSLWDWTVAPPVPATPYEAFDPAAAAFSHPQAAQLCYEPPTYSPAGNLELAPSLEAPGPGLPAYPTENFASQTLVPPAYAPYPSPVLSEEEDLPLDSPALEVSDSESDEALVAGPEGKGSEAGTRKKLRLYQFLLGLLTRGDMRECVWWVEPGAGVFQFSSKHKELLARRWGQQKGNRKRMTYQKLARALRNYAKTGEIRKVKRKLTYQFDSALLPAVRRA
ELF1, sequence (P32519 whole entry): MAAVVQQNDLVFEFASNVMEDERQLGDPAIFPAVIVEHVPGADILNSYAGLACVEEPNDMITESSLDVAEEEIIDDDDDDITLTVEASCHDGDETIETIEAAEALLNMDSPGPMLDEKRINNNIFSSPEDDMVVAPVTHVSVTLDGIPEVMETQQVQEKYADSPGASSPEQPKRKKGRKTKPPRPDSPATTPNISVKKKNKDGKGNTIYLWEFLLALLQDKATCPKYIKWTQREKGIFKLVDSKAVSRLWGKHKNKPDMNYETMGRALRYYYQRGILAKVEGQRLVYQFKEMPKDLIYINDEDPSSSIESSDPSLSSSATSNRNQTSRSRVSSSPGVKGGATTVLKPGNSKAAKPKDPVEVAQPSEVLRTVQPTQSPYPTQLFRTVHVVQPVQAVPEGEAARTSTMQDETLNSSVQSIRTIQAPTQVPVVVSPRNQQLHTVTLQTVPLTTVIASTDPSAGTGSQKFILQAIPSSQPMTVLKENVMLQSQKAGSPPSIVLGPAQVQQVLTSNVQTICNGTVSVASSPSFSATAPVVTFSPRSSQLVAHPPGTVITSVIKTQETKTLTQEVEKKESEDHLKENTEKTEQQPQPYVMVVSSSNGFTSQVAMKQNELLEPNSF

For the sequence GATTTT, the binding signal in the test with FLI1 is 1.16 fold enrichment (6-mer frequency, TF over GST control); with ELK1, 1.15 fold enrichment (6-mer frequency, TF over GST control); with GABPA, 1.21 fold enrichment (6-mer frequency, TF over GST control); with ERG it was 1.12 fold enrichment (6-mer frequency, TF over GST control); in the test with ELF1, 1.12 fold enrichment (6-mer frequency, TF over GST control); with EHF, 1.18 fold enrichment (6-mer frequency, TF over GST control). The binding signal with SPI1 [1] is 1.12 fold enrichment (6-mer frequency, TF over GST control); in the test with SPIB, 1.12 fold enrichment (6-mer frequency, TF over GST control); with ELK3, 1.07 fold enrichment (6-mer frequency, TF over GST control).

TGCGCT: the binding signal with FLI1 was 1.27 fold enrichment (6-mer frequency, TF over GST control); with ELK1, 1.3 fold enrichment (6-mer frequency, TF over GST control); in the test with GABPA it was 1.13 fold enrichment (6-mer frequency, TF over GST control); with ERG, 1.25 fold enrichment (6-mer frequency, TF over GST control); with ELF1, 1.19 fold enrichment (6-mer frequency, TF over GST control); in the test with EHF, 1.25 fold enrichment (6-mer frequency, TF over GST control). The binding signal was 1.11 fold enrichment (6-mer frequency, TF over GST control) with SPI1 [1]; 1.31 fold enrichment (6-mer frequency, TF over GST control) in the test with SPIB; 1.25 fold enrichment (6-mer frequency, TF over GST control) with ELK3.

As for CTCTTC, the binding signal in the test with FLI1 was 1.62 fold enrichment (6-mer frequency, TF over GST control); in the test with ELK1 it was 1.64 fold enrichment (6-mer frequency, TF over GST control); with GABPA, 1.66 fold enrichment (6-mer frequency, TF over GST control); in the test with ERG, 1.71 fold enrichment (6-mer frequency, TF over GST control); with ELF1, 1.66 fold enrichment (6-mer frequency, TF over GST control); in the test with EHF it was 1.69 fold enrichment (6-mer frequency, TF over GST control). In addition, the binding signal is 1.6 fold enrichment (6-mer frequency, TF over GST control) in the test with SPI1 [1]; 1.84 fold enrichment (6-mer frequency, TF over GST control) with SPIB; 1.66 fold enrichment (6-mer frequency, TF over GST control) with ELK3.

TGGACT: the binding signal was 1.19 fold enrichment (6-mer frequency, TF over GST control) in the test with FLI1; 1.27 fold enrichment (6-mer frequency, TF over GST control) in the test with ELK1; 1.25 fold enrichment (6-mer frequency, TF over GST control) with GABPA; 1.18 fold enrichment (6-mer frequency, TF over GST control) with ERG; 1.26 fold enrichment (6-mer frequency, TF over GST control) with ELF1; 1.3 fold enrichment (6-mer frequency, TF over GST control) with EHF. Moreover, the binding signal is 1.18 fold enrichment (6-mer frequency, TF over GST control) in the test with SPI1 [1]; 1.41 fold enrichment (6-mer frequency, TF over GST control) with SPIB; 1.2 fold enrichment (6-mer frequency, TF over GST control) with ELK3.

For TCCGGT, the binding signal was 3.61 fold enrichment (6-mer frequency, TF over GST control) in the test with FLI1; 3.83 fold enrichment (6-mer frequency, TF over GST control) with ELK1; 3.5 fold enrichment (6-mer frequency, TF over GST control) with GABPA; 4.63 fold enrichment (6-mer frequency, TF over GST control) with ERG; 3.46 fold enrichment (6-mer frequency, TF over GST control) with ELF1; 3.67 fold enrichment (6-mer frequency, TF over GST control) with EHF. In addition, the binding signal with SPI1 [2] was 3.58 fold enrichment (6-mer frequency, TF over GST control); with SPIB, 3.58 fold enrichment (6-mer frequency, TF over GST control); with ELK3, 4.4 fold enrichment (6-mer frequency, TF over GST control).

With TTCCTA, the binding signal in the test with FLI1 was 1.82 fold enrichment (6-mer frequency, TF over GST control); with ELK1, 1.72 fold enrichment (6-mer frequency, TF over GST control); in the test with GABPA, 1.55 fold enrichment (6-mer frequency, TF over GST control); with ERG, 1.78 fold enrichment (6-mer frequency, TF over GST control); in the test with ELF1, 1.63 fold enrichment (6-mer frequency, TF over GST control); in the test with EHF it was 1.59 fold enrichment (6-mer frequency, TF over GST control). In addition, the binding signal is 1.7 fold enrichment (6-mer frequency, TF over GST control) in the test with SPI1 [1]; 1.93 fold enrichment (6-mer frequency, TF over GST control) with SPIB; 1.74 fold enrichment (6-mer frequency, TF over GST control) with ELK3.

With GTTTTT, the binding signal with FLI1 is 1.31 fold enrichment (6-mer frequency, TF over GST control); with ELK1 it was 1.19 fold enrichment (6-mer frequency, TF over GST control); with GABPA, 1.4 fold enrichment (6-mer frequency, TF over GST control); with ERG it was 1.17 fold enrichment (6-mer frequency, TF over GST control); with ELF1, 1.34 fold enrichment (6-mer frequency, TF over GST control); with EHF, 1.38 fold enrichment (6-mer frequency, TF over GST control). Moreover, the binding signal with SPI1 [1] is 1.42 fold enrichment (6-mer frequency, TF over GST control); with SPIB it was 1.36 fold enrichment (6-mer frequency, TF over GST control); in the test with ELK3, 1.51 fold enrichment (6-mer frequency, TF over GST control).

Consider TTTCCG, for which the binding signal was 3.86 fold enrichment (6-mer frequency, TF over GST control) with FLI1; 3.68 fold enrichment (6-mer frequency, TF over GST control) in the test with ELK1; 3.28 fold enrichment (6-mer frequency, TF over GST control) with GABPA; 4.93 fold enrichment (6-mer frequency, TF over GST control) with ERG; 3.41 fold enrichment (6-mer frequency, TF over GST control) in the test with ELF1; 3.75 fold enrichment (6-mer frequency, TF over GST control) with EHF. In addition, the binding signal was 3.47 fold enrichment (6-mer frequency, TF over GST control) with SPI1 [2]; 3.89 fold enrichment (6-mer frequency, TF over GST control) with SPIB; 4.01 fold enrichment (6-mer frequency, TF over GST control) in the test with ELK3.
